Screening results (PubChem BioAssay)
Rows were chosen to be rich in hits. Some 10% of all compounds tested hit in one or more screens of this group.
PLK1 PBD block – blocks phosphopeptide binding to human PLK1 polo-box domain; Plk1 PBD binding of FITC phosphopeptide, fluorescence polarization; Potency, µM, for the others: max response, negative = inhibition, hits mostly inhibitors; 2.8% of 360,000 active; further: potency means the concentration at half of the fitted maximal effect; series mostly up to about 57 µM; nearly all actives have a fitted effect of over 65% in size
CCT modulator – modulators of cytosolic chaperonin (CCT/TRiC) activity. 0.3% of 360,000 active. purified chaperonin ATPase assay, HTRF ADP detection, 30 min. activity change, % (no concentration beside the values), hits read low. AID 651819; in the data active means activity change below about -30%
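Nucleotide hydrolysis assay: TRiC at 20–40 nM final (set by batch activity) with 10 uM ATP, 30 min at 37 °C, in presence of 76 uM compound. Detection by competitive ADP HTRF, 30 min ambient.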
VDR inh – inhibitors of human vitamin D receptor; P11473; 0.93% of 400,000 active; VDR-SRC2-3 peptide fluorescence polarization, 2 h; Potency, µM, for inactives: max response, negative = inhibition, usual class: inhibitors; further: potency means the concentration at half of the fitted maximal effect
Target sequence (P11473 whole entry, looked up): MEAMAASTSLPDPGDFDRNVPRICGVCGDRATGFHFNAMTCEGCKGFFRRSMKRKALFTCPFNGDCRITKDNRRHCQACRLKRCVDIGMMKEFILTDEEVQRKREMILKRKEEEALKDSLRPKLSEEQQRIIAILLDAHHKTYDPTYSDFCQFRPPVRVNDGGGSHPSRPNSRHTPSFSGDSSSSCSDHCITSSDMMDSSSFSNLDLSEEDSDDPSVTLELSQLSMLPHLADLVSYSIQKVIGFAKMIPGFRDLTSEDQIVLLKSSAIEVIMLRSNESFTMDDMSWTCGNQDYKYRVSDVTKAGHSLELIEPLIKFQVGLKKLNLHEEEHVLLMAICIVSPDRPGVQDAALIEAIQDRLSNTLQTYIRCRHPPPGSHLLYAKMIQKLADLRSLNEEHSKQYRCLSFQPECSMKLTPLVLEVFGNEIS
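FP read-out; VDR + SRC2-3 coactivator peptide; 23 nl compound by pintool; 2 h RT incubation; reagents held at 4 deg C, protected from light.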
G9a inh – blocks human histone lysine methyltransferase G9a; Q96KQ7; G9a H3K9 monomethylation, AlphaScreen, 2 h; Potency, µM (doses to about 102 µM), for inactives: at the highest dose activity, negative = inhibition, hits mostly inhibitors; 8.8% of 350,000 active; AID 504332; further: potency means the concentration at half of the fitted maximal effect; nearly all actives have a fitted effect of over 75% in size
Target sequence (Q96KQ7 913-1193 limits assumed): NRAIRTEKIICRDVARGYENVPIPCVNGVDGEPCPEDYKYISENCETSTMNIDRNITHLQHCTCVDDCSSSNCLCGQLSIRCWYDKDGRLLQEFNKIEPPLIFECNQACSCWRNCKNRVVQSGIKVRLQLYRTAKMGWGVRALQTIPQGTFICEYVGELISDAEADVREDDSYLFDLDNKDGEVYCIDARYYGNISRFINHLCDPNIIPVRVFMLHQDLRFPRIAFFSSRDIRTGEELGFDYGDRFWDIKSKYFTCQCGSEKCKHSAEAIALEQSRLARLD
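Step 1: enzyme (final 20 nM) with compound, 15 min RT. Step 2: substrate peptide 500 nM and SAM 20 uM, 2 h RT. Step 3: anti-H3K9me1 antibody and AlphaScreen beads, 10 min, then plate read.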
MmCpn inh – blocks the Methanococcus maripaludis chaperonin Mm-Cpn; Potency, µM (highest dose often 76.9 µM), for inactives: top-dose activity, negative = inhibition, hits mostly inhibitors; AID 504842; 0.031% of 330,000 active; purified Mm-Cpn ATPase, ADP Transcreener TR-FRET; further: potency means the concentration at half of the fitted maximal effect; nearly all actives have a fitted effect of over 80% in size
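ATPase read-out: TR-FRET ADP immunoassay (anti-ADP Eu cryptate vs ADP-d2), ex 320 nm, em 590/665 nm; signal drops as ADP forms. Enzyme 25 nM, ATP 10 uM, 30 min at 37°C after 10 min compound preincubation.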
Sfp inh – inhibitors of Bacillus subtilis Sfp phosphopantetheinyl transferase | Potency, µM, for inactives: largest response in the series, negative = inhibition, hits mostly inhibitors | Biochemical Sfp PPTase activity, qHTS | AID 1490 | Q9F4F7 | 3.5% of 310,000 active;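 further: the enzyme is Sfp with the accession as filed and its product quenches rhodamine fluorescence; potency means the concentration at half of the fitted maximal effect; 0% = enzyme reaction without inhibitor and -100% = no enzyme wells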
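Sfp 15 nM + cpd, 15 min RT; start w/ rhodamine-CoA 5 uM, BHQ-2-YbbR 12.5 uM (final); 50 mM Hepes pH 7.6, 10 mM MgCl2, 0.01% NP-40, 0.01% BSA; read 525/598 nm at 0 and 30 min.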
An asterisk follows results filed as active; ? = inconclusive; . = no result given; [ ] = another dose, or the depositor's remark. Unless noted, the call rests on the fitted dose curve; in most records, active means well fitted curve in the direction sought with a large enough effect; inconclusive means small, poorly fitted or top-dose-only effect, or another doubt; inactive means no such curve, though single readings can be large; an effect the other way counts as inactive or inconclusive. Unless noted, on the % scale 0 is the no-effect control and ±100 the full control effect.

SMILES	PLK1 PBD block	CCT modulator	VDR inh	G9a inh	MmCpn inh	Sfp inh
CCC[C@@H](NS(=O)(=O)c1ccc(C)cc1)C(=O)Oc1ccc2c3c(c(=O)oc2c1)CCC3	3%	0	-19%	?	-5%	16%
COc1ccc(N2CCN(CC(O)COc3ccc(C)c(C)c3)CC2)cc1 (configuration not stated)	1%	-3	7%	32µM*	1%	-1%
Cc1ccc(Cl)cc1-n1ncc2c(Nc3ccc4c(c3)OCCO4)ncnc21	.	.	11%	8%[59 µM]	.	.
COc1ccc(NC(=O)CSc2cn[nH]n2)c(OC)c1	-18%	-3	-9%	7%[59 µM]	-3%	18%
Cn1ncc(Cl)c1C(=O)NC(=S)Nc1sc2c(c1C#N)CCCCC2	8.4µM*	-5	-8%	-10%[59 µM]	-3%	?
FC(F)(F)c1cnc(-n2cc[nH]c2=S)c(Cl)c1	-14%	-1	9%	32µM*	-1%	-2%
Cc1ccc(C)n1Cc1ccc(C(=O)O)cc1	3µM*	0	24%	8.9µM*	-4%	?
COc1ccc([N+](=O)[O-])cc1NS(=O)(=O)c1ccc(C)cc1	-3%	2	11%	-21%	1%	14%
O=C1CCCC2=C1C(c1ccc3c(c1)OCO3)c1c([nH]n(-c3ccccc3)c1=O)N2 (configuration not stated)	-13%	-4	2%	40µM*	-6%	4%
COc1ccc(C(=O)Nc2ccc(-c3nc4ncccc4o3)cc2C)cc1Br	.	.	6%	13%[59 µM]	.	.
CC1=C(C(=O)Nc2cccnc2)C(c2cccc(F)c2)n2nc(SCc3ccccc3)nc2N1 (configuration not stated)	.	.	-18%	0%[59 µM]	.	.
N#CC1=C(N)Oc2nc(-c3ccccc3)[nH]c2C1c1cccnc1 (configuration not stated)	-19%	-1	-21%	?	0%	17%
O=c1[nH]c(=S)[nH]c2sc3c(c12)CCCCCC3	?	-3	?	2.2µM*	0%	-22%
CCc1oc(C(=O)O)cc1COC	-20%	-2	6%	45µM*	0%	8%
COC(=O)[C@H](COC(C)(C)C)NC(=O)O[C@@H]1C(=O)c2ccc(OC)cc2O[C@H]1c1ccc2c(c1)OCO2	.	.	7%	.	.	-6%
COC(=O)c1sc(NC(=O)c2ccco2)c(C#N)c1C	24µM*	-2	5%	35µM*	0%	40µM*
CCOc1ccccc1N1CCN(C(=O)c2cc3c(C)cc(C)cc3[nH]2)CC1	-10%	-1	35%	?	-4%	-6%
O=C(Nc1cccc2ccccc12)N(c1ccccc1)c1ccccc1	-7%	0	-26%	.	.	.
Cc1ccccc1OCC(=O)N(Cc1ccc(N(C)C)cc1)CC1CCCO1 (configuration not stated)	.	.	4%	16µM*	.	.
COc1ccc(NCc2ccc(OC)c(OC)c2)cc1	.	.	.	?	0%	-3%
Nc1cc(C(=O)O)ccc1N1CCCCC1	?	-1	-10%	?	-3%	29%
CC1S/C(=N/N=C/c2ccco2)N(Cc2ccccc2)C1=O (configuration not stated)	-11%	0	-4%	.	-2%	32µM*
COc1ccc(S(=O)(=O)N2CCN(Cc3cc(OC)c(OC)cc3OC)CC2)cc1	-8%	-1	-16%	50µM*	-3%	?
COc1cc(NS(=O)(=O)c2ccc(Nc3nc(-c4ccccc4)cs3)cc2)nc(OC)n1	27µM*	0	-16%	?	2%	-7%
CCOC(=O)c1c(Nc2ccc(OC)cc2)nnc(-c2ccccc2)c1-c1ccccc1	.	.	-8%	7.9µM*	.	.
SMILES	PLK1 PBD block	CCT modulator	VDR inh	G9a inh	MmCpn inh	Sfp inh
O=C(O)c1ccc(-n2cccc2/C=N\NC(=O)c2cc3cc(Br)ccc3o2)cc1	21µM*	1	-16%	14µM*	-1%	-11%
CCSc1nnc(NC(=O)C(C(F)(F)F)C(F)(F)F)s1	13µM*	0	-9%	12%[12.7 µM]	1%	4%
COc1ccc(/C=C/N(CCc2ccc(OC)c(OC)c2)C(=O)c2ccccn2)cc1	.	.	.	.	.	3%
Cc1nnsc1C(=O)Oc1ccc(C(C)C)cc1	.	.	-16%	1%[59 µM]	.	.
c1ccc(COc2ccc(OCCOCCn3cncn3)cc2)cc1	-5%	-1	-5%	-2%[12.7 µM]	-3%	5%
Cc1c(/C(O)=C2\C(=O)C(=O)N(CCN(C)C)C2c2cccs2)cnn1-c1ccccc1 (configuration not stated)	?	-1	-6%	20µM*	-3%	-13%
O=C(COc1ccccc1[N+](=O)[O-])N(Cc1cccc(Br)c1)C1CCS(=O)(=O)C1 (configuration not stated)	-17%	-3	-2%	.	-2%	5%
CCC1S/C(=N/N=C/c2ccco2)N(Cc2ccc(F)cc2)C1=O (configuration not stated)	-17%	0	-9%	?	1%	-21%
N#Cc1c2n(c3c(=O)n(Cc4ccccc4Cl)cnc13)CCCCC2	1%	-32*	3%	12%	-3%	-16%
COc1c(Br)cc(Br)cc1/C=N/n1c(C)nnc1C	27µM*	1	?	-34%[12.7 µM]	0%	9%
O=C1CCc2cc(S(=O)(=O)NC3CCCCC3)cc3c2N1CC3	-2%	-5	9%	50µM*	1%	.
CCCn1c(-c2ccc(F)cc2)nc2c(NCCN(CC)CC)nc(C)nc21	.	.	.	.	.	1%
CSc1oc(-c2ccco2)nc1S(=O)(=O)c1ccc(F)cc1	-11%	0	-1%	?	-1%	79µM*
Cc1ccc(/C=C/C(=O)Nc2ccc(N(C)C)cc2)o1	2%	-1	-25%	4µM*	-7%	-26%
CS(=O)(=O)c1ccc2nc(NC(=O)Nc3ccc(Cl)cc3)sc2c1	1%	-1	-1%	?	1%	26%
Nc1cccc2c(=O)[nH]ccc12	.	.	-29%	.	.	-21%
CCOC(=O)C1=C(C)NC(C)=C(C(=O)OCC)C1c1ccc(OC)cc1	-7%	-1	5%	21%[59 µM]	2%	5%
O=c1[nH]c(CN2CCCC2)nc2sc3c(c12)CCC3	-8%	2	-12%	40µM*	-5%	-1%
Cc1ccc2c(c1)c1ccc3c(c1n2C)C(=O)C=CC3=O	19µM*	-1	50µM*	1.6µM*	-2%	2.5µM*
CC(C)c1nc(Cl)c(C#N)c2c1CSC(C)(C)C2	-8%	-1	-3%	-5%	0%	-3%
CN1CCC(N(C)S(=O)(=O)c2ccc(NC(=O)COc3ccc(F)cc3Cl)cc2)CC1	-3%	0	-3%	?	0%	-8%
COc1ccccc1CN(C)C(=O)COC(=O)c1cc(C)oc1C	-1%	-1	-10%	45µM*	-1%	.
O=C(CSc1ncn[nH]1)Nc1ccccc1C(=O)O	-2%	1	-2%	22%[59 µM]	-1%	13%
O=c1[nH]c2cc3c(cc2cc1CN(Cc1cccs1)Cc1nnnn1Cc1ccco1)OCCO3	?	3	?	?	-6%	20µM*
Cc1ccc(-c2nnc(Nc3cccc(Cl)c3)c3ccccc23)cc1S(=O)(=O)NCC1CCCO1 (configuration not stated)	.	.	-22%	-51%[59 µM]	.	.
